# From PubChem BioAssay AID624117 (National Center for Advancing Translational Sciences (NCATS), 2012)
# Results filed as inconclusive are left out. Unmarked numbers belong to inactive results. Calls of active or inactive are those of the source. The call rests on the fitted dose curve; in most records, active means well fitted curve in the direction sought with a large enough effect; inconclusive means small, poorly fitted or top-dose-only effect, or another doubt; inactive means no such curve, though single readings can be large or run the other way.
# Test: qHTS Assay for Rab9 Promoter Activators: Hit Validation Using Renilla Luciferase Read-Out; on activation (negative = inhibition): % of control where 0% means no effect
# Conditions: Huh7 NPC1 promoter Renilla luciferase reporter, 24 h; series mostly up to 76.9 µM; activation (negative = inhibition): at the top concentration
# Method in brief: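 Huh7 cells stably carrying NPC promoter-luciferase, 1,500 cells/well, exposed to compound for 24 h at 37 deg C. Luminescence read 10 min after […] addition; validation of firefly-read primary hits.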
# Potency means the concentration at half of the fitted maximal effect.
SMILES,activation (negative = inhibition) [%],Potency
O=C(NCC1CCCO1)C(c1ccc(F)cc1)N(Cc1ccc2c(c1)OCO2)C(=O)c1ccc(CN2CCOCC2)o1 (stereo unspecified),-4.06,
Cc1nc(-c2ccc(S(=O)(=O)Oc3ccc(Cl)cc3Cl)s2)cs1,-49.3,
Nc1ccccc1C(=O)N/N=C1/C2CN3CCN(C2)CC1(Cc1ccccc1)C3,-14.9,
O=C(Nc1nc2ccc(F)cc2s1)c1ccc(N2CCCC2=O)cc1,2.48,
CCOCC(=O)Nc1c(C(=O)Nc2ccc3c(c2)OCCO3)oc2ccccc12,-20.3,
O=C(CCS(=O)(=O)c1ccccc1)Nc1ccc(-c2nc3ccccc3s2)cc1,1.79,
Cc1cc(C)cc(N(CC(=O)NC2CCCC2)C(=O)CNC(=O)c2ccco2)c1,13.6,
O=C(CCc1cccc(Cl)c1)NC1CCCN(Cc2ccccc2F)C1 (stereo unspecified),-8.65,
COc1ccccc1C(=O)Nc1nnc(SCC(=O)NC2CCCC2)s1,5.46,
CC1(C)CC(=O)c2c(O)c(-c3ccccc3)c(=O)n(-c3ccccc3)c2C1,-3.78,
O=C(NCCSCc1c(F)cccc1Cl)c1ccc(CN2CCOCC2)cc1,-51.8,
CC(Sc1ncnc2c1cnn2-c1ccccc1)C(=O)Nc1ccc(N2CCOCC2)cc1 (stereo unspecified),-7.01,
COc1ccc(/C=C\C(=O)c2c(O)ccc3c(C)cc(=O)oc23)cc1OC,-59.8,
S=C1NCN(CCc2ccccc2)CN1Cc1ccccc1,-2.18,
O=C(C1COc2ccccc2O1)N1CCN(S(=O)(=O)c2ccccc2)CC1 (stereo unspecified),5.12,
CC(C)C1(CCNC(=O)c2cccs2)CCOC(C)(C)C1 (stereo unspecified),-5.65,
O=C(N/N=C/c1ccc(-c2ccc(Br)cc2)o1)c1ccc2c(c1)OCO2,-12.6,
CCCCCCC(=O)Nc1ccc(C(=O)N/N=C/c2cccnc2)cc1,2.29,
CCCCCCOc1ccc(OC(=O)c2cccnc2)cc1,,2070 nM (active)
COCCNC(=O)Cn1nc(-c2ccccc2)c2ccccc2c1=O,-22.4,
CC(C)C(NC(=O)c1ccc([N+](=O)[O-])cc1Cl)C(=O)N1CCCC1 (stereo unspecified),1.06,
